Screening data deposited in PubChem BioAssay by National Center for Advancing Translational Sciences (NCATS).
Most compounds without a hit are left out; they make up all but 2.9% or so of the library.
PI5P4K alpha inh: qHTS for Inhibitors of phosphatidylinositol 5-phosphate 4-kinase (PI5P4K); 330,000 compounds, 1.2% hits; PI5P4Kalpha enzyme, ADP-Glo luminescence, 60 min; stronger effect = lower value; AID 652105, 2013; Phosphatidylinositol 5-phosphate 4-kinase type-2 alpha (Homo sapiens), P48426; max response, %; active means max response of -50% or lower; inconclusive means between -30% and -50%; inactive means -30% or higher; further: value at the top dose of about 77 µM; on the % scale 0 is the no-effect control and ±100 the full control effect
Target sequence (P48426 whole entry, looked up): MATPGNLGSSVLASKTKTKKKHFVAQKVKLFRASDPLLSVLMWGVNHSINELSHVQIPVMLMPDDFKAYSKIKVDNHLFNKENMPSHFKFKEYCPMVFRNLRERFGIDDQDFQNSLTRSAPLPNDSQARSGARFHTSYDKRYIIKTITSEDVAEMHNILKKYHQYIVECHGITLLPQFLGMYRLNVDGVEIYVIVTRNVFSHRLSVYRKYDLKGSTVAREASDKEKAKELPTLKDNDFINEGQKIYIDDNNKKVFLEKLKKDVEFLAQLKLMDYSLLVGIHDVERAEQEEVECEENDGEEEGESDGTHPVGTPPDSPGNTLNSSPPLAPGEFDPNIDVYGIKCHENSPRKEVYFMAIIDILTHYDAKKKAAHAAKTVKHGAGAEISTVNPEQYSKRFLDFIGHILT
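Reactions run in 0.038 M HEPES pH 7.4, 0.28 mM EGTA, 0.1% CHAPS and 5% DMSO, with PI5P4Kalpha, substrate, compound and 5 microM ATP final, one hour at room temperature. Readout is ADP-Glo luminescence.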
Pol eta inh: qHTS for Inhibitors of Polymerase Eta | DNA polymerase eta (Homo sapiens), Q9Y253 | recombinant Pol eta, fluorescent DNA replication assay | Potency, µM (doses to about 114 µM), without a hit: at the top dose activity change, negative = inhibition, most hits filed as inhibitors | 390,000 compounds, 1.2% hits | AID 588591, 2011; further: potency means the concentration at half of the fitted maximal effect; on the % scale 0 is the no-effect control and ±100 the full control effect
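Pol eta at 10 nM preincubated with compounds 15 min at room temperature; reaction started with fluorescent substrate (50 nM final) and read kinetically at 0 and 10 min.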
12-LOX inh: Primary qHTS assay for inhibitors of human arachidonate 12S-lipoxygenase (ALOX12): Round 2. 580,000 compounds, 1.1% hits. Potency, µM (titrated, usually from 108 µM), without a hit: top-dose activity change, negative = inhibition, hits mostly inhibitors. purified 12hLO, xylenol orange hydroperoxide absorbance. Polyunsaturated fatty acid lipoxygenase ALOX12 (Homo sapiens), P18054; further: potency means the concentration at half of the fitted maximal effect; on the % scale 0 is the no-effect control and ±100 the full control effect
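Purified human 12hLO (150 nM final) in 25 mM Hepes, 0.01% Triton X-100, pH 7.0 was preincubated 15 min at room temperature with compound. Then 40 uM arachidonic acid was added, 30 min. Hydroperoxide was read by Fe-XO absorbance ratio 573/405 nm.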
Pol beta inh: qHTS Assay for Inhibitors of DNA Polymerase Beta. P06746. Pol beta primer extension/strand displacement, fluorescence kinetic. Potency, µM (titrated, usually from 114 µM), for the others: at the highest dose activity change, negative = inhibition, actives largely listed as inhibitors. 340,000 compounds, 1.3% hits. AID 485314, 2010; further: potency means the concentration at half of the fitted maximal effect; on the % scale 0 is the no-effect control and ±100 the full control effect
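Human Pol beta at 10 nM; strand-displacement substrate 50 nM final. Compound exposure 15 min at room temperature before start, reaction 10 min at room temperature.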
Pol iota inh: qHTS for Inhibitors of Polymerase Iota; DNA polymerase iota (Homo sapiens), Q9UNA4; Pol iota fluorescent replication assay, 10 min; Potency, µM (doses to about 115 µM), for the others: at the highest dose activity, negative = inhibition, hits mostly inhibitors; 390,000 compounds, 1% hits; AID 588590, 2011; further: potency means the concentration at half of the fitted maximal effect
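Fluorescent replication assay read twice, at 0 min and 10 min after adding 50 nM (final) substrate. Enzyme (10 nM) and compounds were first incubated 15 min at room temperature; enzyme-free buffer wells were negative controls.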
Pol kappa inh: qHTS for Inhibitors of Polymerase Kappa. AID 588579, 2011. purified Pol kappa, fluorescent DNA synthesis assay, 10 min. DNA polymerase kappa (Homo sapiens), Q9UBT6. Potency, µM (doses to about 107 µM), without a hit: at the top dose activity, negative = inhibition, actives largely listed as inhibitors. 400,000 compounds, 0.53% hits; further: potency means the concentration at half of the fitted maximal effect; on the % scale 0 is the no-effect control and ±100 the full control effect
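Here, compound and 10 nM enzyme are combined for 15 min at room temperature; adding 50 nM substrate (final) starts DNA synthesis, tracked by fluorescence at 0 and 10 min against buffer-only wells.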
* marks the source's active call; other numbers are inactive results; [ ] = dose if it differs, or a comment. Unless noted, the call rests on the fitted dose curve; in most records, active means well fitted inhibition curve with a large enough effect; inconclusive means small, poorly fitted or top-dose-only effect, or another doubt; inactive means no such curve, though single readings can be large or run the other way.

Screening CCC(=O)Nc1ccc(C(=O)Cn2ncc(Cl)c(Cl)c2=O)cc1 returned PI5P4K alpha inh -56*, Pol eta inh inconclusive, 12-LOX inh 4%, Pol beta inh inconclusive, Pol iota inh inconclusive and Pol kappa inh inconclusive.
`Cc1cc(NC(=O)c2cc(-c3ccccn3)nc3c(Cl)cccc23)no1` gave PI5P4K alpha inh -24, Pol eta inh -22%, 12-LOX inh 0%, Pol beta inh -26%, Pol iota inh -5% and Pol kappa inh 0%.
COc1ccc2c3c([nH]c2c1)[C@@H](CO)N(Cc1ccccc1)CC31CN(C(=O)Cc2ccccc2)C1 was read as 12-LOX inh 5µM*.
Screening Cc1ccc(NC(=O)CCCn2c3ccccc3c(=O)c3cc(C)ccc32)c(Br)c1 returned Pol eta inh -24%, 12-LOX inh inconclusive, Pol beta inh inconclusive, Pol iota inh 9% and Pol kappa inh -7%.
For COc1ccccc1N1CCN(CC(=O)Nc2ccc(C)cc2Cl)CC1 the results were 12-LOX inh 9%.
`CN(C)CCN1CCN(C2CN(Cc3cn(Cc4cccc(C(F)(F)F)c4)nn3)S(=O)(=O)C2)CC1` (centres undefined) gave PI5P4K alpha inh -4 and 12-LOX inh inconclusive.
Screening COC(=O)[C@@H]1Cc2c([nH]c3ccccc23)[C@H]2C[C@H](NCc3cccs3)C[C@@H](c3ccccc3)N21 returned 12-LOX inh 12%.
`Cc1ccccc1-n1c(C)cc(/C=N/Nc2ccc([N+](=O)[O-])cn2)c1C` gave PI5P4K alpha inh -4, Pol eta inh -8%, 12-LOX inh 11%, Pol beta inh 26%, Pol iota inh 2% and Pol kappa inh -6%.
`Cc1cc(C)c(C)c(OCCNCc2ccccc2)c1` gave PI5P4K alpha inh 0, Pol eta inh -21%, 12-LOX inh -16%, Pol beta inh -22%, Pol iota inh 109% and Pol kappa inh -7%.
For Cc1c(Cl)cccc1NC(=O)c1nc2ccccc2nc1N1CCCCC1 the results were 12-LOX inh 14%.
`CCc1ccc(Nc2ccc3nonc3c2[N+](=O)[O-])cc1` gave PI5P4K alpha inh 1, Pol eta inh -11%, 12-LOX inh 159%, Pol iota inh -24% and Pol kappa inh 4%.
`O=C(Nc1cccnc1)c1ccc2ccccc2c1O` gave PI5P4K alpha inh -4, Pol eta inh -13%, 12-LOX inh 13%, Pol beta inh 7%, Pol iota inh 102% and Pol kappa inh 0%.
Screening Cc1sc2nc(C3CC3)nc(N3CCN(C(=O)c4ccc(Cl)cc4)CC3)c2c1C returned PI5P4K alpha inh 8, Pol eta inh -26%, 12-LOX inh 25µM*, Pol beta inh 23%, Pol iota inh 80% and Pol kappa inh -9%.
For Cc1cc(C(=O)Nc2ccccc2)c2ccccc2n1 the results were PI5P4K alpha inh 2, Pol eta inh -13%, 12-LOX inh inconclusive, Pol beta inh 29%, Pol iota inh 36% and Pol kappa inh -5%.
COc1ccccc1N1C(=O)NC(NC(=O)c2cccc(Cl)c2)(C(F)(F)F)C1=O (centres undefined) was read as 12-LOX inh 12%.
Screening Cc1ccc(Nc2nc(-c3ccc(O)c(O)c3)cs2)nc1 returned PI5P4K alpha inh -13, Pol eta inh -21%, 12-LOX inh 22µM*, Pol beta inh inconclusive, Pol iota inh inconclusive and Pol kappa inh -29%.
For CC1(COc2ccccc2)COc2ccc(C(=O)NCc3ccncc3)cc2N1 (centres undefined) the results were 12-LOX inh 28µM*.
O=C(CCS(=O)(=O)c1cc2c3c(c1)CCN3C(=O)CC2)Nc1ccc(F)c(Cl)c1 was read as 12-LOX inh 14µM*.
`CC(C)c1ccc(NC(=O)c2ccc(N(C)C)cc2)cc1` gave 12-LOX inh 45µM*.
O=C(NC12CC3CC(CC(C3)C1)C2)c1ccc(Cl)cc1 was read as 12-LOX inh 0%.
CN(CC(=O)NC(=O)NCc1ccccc1)CC(=O)Nc1cccc(F)c1 was read as 12-LOX inh -24%.
`COCCCn1cc(CN2CC(N3CCCCC3)CS2(=O)=O)nn1` (centres undefined) gave PI5P4K alpha inh -8 and 12-LOX inh 0%.
`CCN(CC)c1ccc(/C=C2/C(=O)N(c3ccc([N+](=O)[O-])cc3)N=C2N2CCOCC2)cc1` gave Pol beta inh 14%.
COc1cccc(/C=N/Nc2nnc(C)n2N)c1OCc1ccccc1Cl was read as PI5P4K alpha inh -6, Pol eta inh -7%, 12-LOX inh 22%, Pol beta inh -2%[57.1 µM], Pol iota inh 20µM* and Pol kappa inh -6%.
COc1cc(/C=N/Nc2nn3cnnc3c3ccccc23)ccc1O was read as Pol eta inh inconclusive, 12-LOX inh 0%, Pol beta inh 50µM*, Pol iota inh inconclusive and Pol kappa inh -2%.
CC(=O)Nc1ccc(S(=O)(=O)Nc2nc3ccccc3nc2Nc2cccc(Cl)c2)cc1 was read as 12-LOX inh 16µM*.
O=C(Oc1c(Cl)cc(Cl)c2cccnc12)c1ccco1 was read as PI5P4K alpha inh -10, Pol eta inh -13%, 12-LOX inh 7.1µM*, Pol beta inh -14%, Pol iota inh 35% and Pol kappa inh -15%.
`CCN(CC)C(=O)Oc1ccc2oc(=O)c(-c3ccc(OC)cc3)c(C)c2c1` gave 12-LOX inh -14%.
For O=C(Nc1ccccc1)c1ccc2nc(-c3ccco3)c(-c3ccco3)nc2c1 the results were Pol eta inh inconclusive, 12-LOX inh inconclusive, Pol beta inh 20µM*, Pol iota inh 40µM* and Pol kappa inh 45µM*.
`NC(=S)NNc1cccc2cccnc12` gave PI5P4K alpha inh -29, Pol eta inh 2%, 12-LOX inh inconclusive, Pol beta inh -11%, Pol iota inh 11µM* and Pol kappa inh -16%.
Screening CCCSc1ccccc1C(=O)Nc1cccc(C)c1C returned 12-LOX inh 25µM*.
